This note sets out measurements from the supplement of paper PMC10600219.

Where “and” joins values, the source holds several entries; their conditions need not be identical. Identical values can stand only once. In all, about 2,800 compounds were measured (“cell viability relative to vehicle”: median about 1.1, lowest 2% from about 0.19 on). The list comes from a sample in which the lowest values are over-represented; it also holds similar structures and randomly drawn compounds.

This experiment concerns NCI-H2228 parental. The experiment in a line: cell viability relative to vehicle (fraction of vehicle); NCI-H2228 is an ALK-positive lung cancer line and DTP means drug-tolerant persister; higher = less growth inhibition. As to conditions: 100 nM; treatment time 6 days. The procedure, abridged: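 NCI-H2228 parental cells and drug-tolerant persister cells were plated in 384-well plates; the persisters had been generated with 1000 nM of a targeted drug over 13 days. One day later, the 3114-agent TargetMol anti-cancer compound library was added at 100 nM, with DMSO serving as vehicle. ATP was measured 6 days after that using the CellTiter-Glo 3D Cell Viability Assay. Values are cell viability expressed relative to vehicle-treated cells.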
For `Nc1nc(Cl)nc2c1ncn2[C@@H]1O[C@H](CO)[C@@H](O)[C@@H]1F` [Clofarabine], the cell viability stood at 0.151.
Take `Nc1nc(Cl)nc2c1ncn2[C@H]1C[C@H](O)[C@@H](CO)O1` [Cladribine]: the cell viability was 0.201.
On to `Nc1nc(F)nc2c1ncn2[C@@H]1O[C@H](CO)[C@@H](O)[C@@H]1O` [Fludarabine], for which the cell viability worked out at 1.12.
The same measure for `NS(=O)(=O)Oc1ccc2c3c(c(=O)oc2c1)CCCCC3` [Irosustat]: 1.04; for `O=C(O)c1ccc(S(=O)(=O)NC2CCCCC2)cc1`: 0.986 and 1.12.
As to `C[C@@H](Oc1cc(-n2cnc3ccc(CN4CCN(C)CC4)cc32)sc1C(N)=O)c1ccccc1C(F)(F)F`, the cell viability was determined as 0.156.
The same measure for `CC(C)c1cc(C(=O)N2Cc3ccc(CN4CCN(C)CC4)cc3C2)c(O)cc1O` [Onalespib]: 0.29; for `COc1ccc(CC(C)(C)NC[C@H](O)c2cc(O)cc3c2OCC(=O)N3)cc1` [Olodaterol]: 0.923; for `Cc1ccc(/C=C2\CNC/C(=C\c3ccc(C)cc3)C2=O)cc1`: 1.06.
The same measure for `c1ccc(CNc2ccccc2)cc1` [N-Phenylbenzylamine]: 1.16; for `Cc1cc(O)c(-c2ccc(C(C)CN)cc2)c2c1[nH]c(=O)c1sccc12` (stereo unspecified): 0.116.
With `COC(=O)c1ccc(O)c(OC)c1` [Methyl Vanillate] the figure was 1.18; with `CCC(=O)N1CCN(c2ccc(-n3c(=O)ccc4cnc5ccc(-c6cnc7ccccc7c6)cc5c43)cc2C(F)(F)F)CC1` [Torin 1], 0.306.
As for `Cn1c(=O)n(-c2ccc(C(C)(C)C#N)cc2)c2c3cc(-c4cnc5ccccc5c4)ccc3ncc21` [Dactolisib], the cell viability stood at 0.258.
Turning to `COc1ccc(-c2ccc3ncc4c(c3c2)n(-c2ccc(N3CCNCC3)c(C(F)(F)F)c2)c(=O)n4C)cn1`, the cell viability was determined as 0.172.
As to `NC(=O)c1ccc2nc(-c3ccc(Oc4ccc(Cl)cc4)cc3)[nH]c2c1`, the cell viability turned out to be 0.996.
As for `Nc1ccc(Cl)cc1C(=O)O` [2-Amino-5-chlorobenzoic acid], the cell viability came to 1.16.
Regarding `Cc1cc(Nc2cc(N3CCN(C)CC3)nc(Sc3ccc(NC(=O)C4CC4)cc3)n2)n[nH]1` [Tozasertib], the cell viability is 0.158.
With `Cc1cc(Nc2cc(N3CCN(C)CC3)nc(/C=C/c3ccccc3)n2)n[nH]1`, the cell viability was 0.803.
The same measure for `Cc1nc(Nc2ncc(C(=O)Nc3c(C)cccc3Cl)s2)cc(N2CCN(CCO)CC2)n1` [Dasatinib]: 0.872; for `Cc1nc(Nc2ncc(C(=O)Nc3c(C)cccc3Cl)s2)cc(N2CCN(CCO)CC2)n1` [Dasatinib monohydrate]: 0.77; for `O=C(O)c1ccc(CN2C[C@@H]3C[C@H]2CN3Cc2ccc(Oc3ccc(-c4ncco4)cc3)cc2)cc1` [Acebilustat]: 1.05.
With `CN1C(=O)C(C)(C)Oc2c(-c3cn(C)c(=O)c4[nH]ccc34)cc(S(C)(=O)=O)cc21` the figure was 0.935.
As for `C(=N\NC1=NCCN1)/c1c2ccccc2c(/C=N/NC2=NCCN2)c2ccccc12` [Bisantrene], the cell viability amounted to 1.01.
As to `CC(C)=CCc1cc(-c2coc3cc(O)ccc3c2=O)ccc1O` [Neobavaisoflavone], the cell viability was determined as 1.17.
For `CC(=O)NCCC(=O)O`, the cell viability was 0.856.
The same measure for `COc1cc(/C=C2/SC(=S)NC2=O)ccc1OCC(=O)O`: 1.1.
With `COc1cc(C(=O)N2CCC(N3CCN(C)CC3)CC2)ccc1Nc1ncc2c(n1)N(C)c1ccccc1C(=O)N2C` the figure was 1.11; with `CCOc1cc(C(=O)N2CCC(N3CCN(C)CC3)CC2)ccc1Nc1ncc2c(n1)N(C1CCCC1)c1ccccc1C(=O)N2C`, 1.23.
The same measure for `CCOc1cc(N2CCC(O)CC2)ccc1Nc1ncc2c(n1)N(C1CCCC1)CCC(=O)N2C`: 1.15.
Take `CC[C@@H]1C(=O)N(C)c2cnc(Nc3ccc(C(=O)NC4CCN(C)CC4)cc3OC)nc2N1C1CCCC1`: the cell viability amounted to 0.167.
With `CC[C@@H]1C(=O)N(C)c2cnc(Nc3ccc(C(=O)N[C@H]4CC[C@H](N5CCN(CC6CC6)CC5)CC4)cc3OC)nc2N1C(C)C` [Volasertib] the figure was 0.192; with `COc1cc(C(=O)NC2CCN(C)CC2)ccc1Nc1ncc2c(n1)N(C1CCCC1)CC(F)(F)C(=O)N2C`, 0.171; with `FC(F)(F)c1ccccc1-c1nc(NCc2cccs2)c2ccccc2n1`, 1.04.
With `CC(CCc1ccccn1)(CCc1ccccn1)C(=O)c1ccccc1` [JAK2 Inhibitor V] the figure was 1.08.
Regarding `COc1cc2ncnc(Nc3ccc(Oc4ccccc4)cc3C)c2cc1OC`, the cell viability turned out to be 0.96.
As to `CCc1ccc(-c2nc(CSCC(=O)NCCc3ccccc3)c(C)o2)cc1`, the cell viability was found to be 1.1.
The same measure for `COc1cc(N(C)C)cc(CN(C)CCc2ccc([N+](=O)[O-])cc2)c1O` [CDC25 Phosphatase Inhibitor I]: 1.05.
On to `O=C(O[C@@H]1Cc2c(O)cc(O)cc2O[C@H]1c1cc(O)c(O)c(O)c1)c1cc(O)c(O)c(O)c1` [(-)-Gallocatechin gallate], for which the cell viability was 1.07.
In the case of `O=C1NCCSc2c1sc1ccc(O)cc21`, the cell viability turned out to be 1.05.
For the compound `Cc1csc(-c2nnc(Nc3ccc(Oc4ncccc4-c4ccnc(N)n4)cc3)c3ccccc23)c1`, the cell viability was 0.143.
With `C[C@@H]1CCCCCCCCCCCCC(=O)C1` [Muscone] the figure was 1.13; with `CC(NC(=O)C(Cc1ccccc1)NC(=O)OCc1ccccc1)C(=O)CF` (stereo unspecified), 1.1.
For `COC[C@H](NC(=O)c1cnc(C)s1)C(=O)N[C@@H](COC)C(=O)N[C@@H](Cc1ccccc1)C(=O)[C@@]1(C)CO1` [Oprozomib], the cell viability came out at 0.176.
Take `CC(=O)NC(Cc1ccccc1)C(=O)O` (stereo unspecified) [Afalanine]: the cell viability was found to be 1.04.
With `Cn1c(=O)c(Oc2ccc(F)cc2F)cc2cnc(NC(CCO)CCO)nc21` [Pamapimod] the figure was 1.05; with `C[C@@H]1CC[C@@]2(NC1)O[C@H]1C[C@H]3[C@@H]4CC=C5C[C@@H](O[C@@H]6O[C@H](CO)[C@H](O)[C@H](O[C@@H]7O[C@H](CO)[C@@H](O)[C@H](O)[C@H]7O)[C@H]6O[C@@H]6O[C@@H](C)[C@H](O)[C@@H](O)[C@H]6O)CC[C@]5(C)[C@H]4CC[C@]3(C)[C@H]1[C@@H]2C` [Solasonine], 1.1.
As to `Cn1cc(-c2cc3c(N4CCN(c5ncc([C@@](C)(N)c6ccc(F)cc6)cn5)CC4)ncnn3c2)cn1` [Avapritinib], the cell viability worked out at 0.846.
With `CC(C)C[C@H](NC(=O)CNC(=O)c1cc(Cl)ccc1Cl)B(O)O` [Ixazomib] the figure was 0.121; with `C[C@H](NC(=O)CNC(=O)c1cccc(Cl)c1)c1ccccc1`, 1.09.
With `CCCC(C)NC(=O)c1ccc(Cl)c(Cl)c1` (stereo unspecified) the figure was 1.06.
With `CC(C)C[C@H](NC(=O)CNC(=O)c1cc(Cl)ccc1Cl)B1OC(=O)C(CC(=O)O)(CC(=O)O)O1` the figure was 0.106.
As for `CCNC(=O)Nc1ccc(-c2nc(N3CCOC[C@@H]3C)c3c(n2)C(C)(C)S(=O)(=O)C3)cc1`, the cell viability is 0.547.
With `CCn1nc(C2CCN(C(=O)CCO)CC2)nc1-c1cnc(N)c(-c2nnc(C(C)(C)C)o2)n1` the figure was 1.04; with `COc1cc(OCc2cccc(-c3ccccc3)c2C)cc(OC)c1CN1CCCC[C@H]1C(=O)O` [PD-1/PD-L1 inhibitor 1], 1.09.
As to `Nc1n[nH]c2cc(-c3ccc(=O)n(Cc4cccc(Cl)c4)c3)ccc12`, the cell viability was 1.
In the case of `Cc1cc(-n2cccc2)c(S(C)(=O)=O)cc1C(=O)N=C(N)N` [Eniporide], the cell viability amounted to 1.24.
The same measure for `Nc1nccc(Oc2ccc3c(C(=O)Nc4cccc(C(F)(F)F)c4)cccc3c2)n1`: 1.15; for `C=C1CCC[C@]2(C)C[C@]3(O)OC(=O)C(C)=C3C[C@@H]12` [Atractylenolide III]: 1.1.
The same measure for `COc1nccnc1NS(=O)(=O)c1ccc(NC(=O)/C=C/c2ccc([N+](=O)[O-])s2)cc1` [Necrosulfonamide]: 1.13.
With `O=C(COCC(=O)N1CCN(C(c2ccccc2)c2ccccc2)CC1)Nc1ccc(Cl)cc1C(=O)O` [TM5275 sodium], the cell viability is 0.996.
The same measure for `NCCC(=O)O` [beta-Alanine]: 1.24.
For the compound `CC(C)S(=O)(=O)c1ccc2nccc(Nc3ccc4scnc4c3)c2c1`, the cell viability is 1.08.
On to `Nc1nc2[nH]cc(CCc3ccc(C(=O)N[C@@H](CCC(=O)O)C(=O)O)cc3)c2c(=O)[nH]1` [Pemetrexed Disodium Hydrate], for which the cell viability was 0.187.
As to `Nc1nc(=O)c2c([nH]1)NC[C@H](CNc1ccc(C(=O)N[C@@H](CCC(=O)O)C(=O)O)cc1)N2C=O` [Calcium Levofolinate], the cell viability is 1.15.
Turning to `Cc1ccc2nc(N)[nH]c(=O)c2c1Sc1ccncc1` [Nolatrexed], the cell viability turned out to be 1.04.
With `COc1c2c(cc3c1-c1c(cc4c(c1OC)OCO4)C[C@H](C)[C@H](C)C3)OCO2` [Schisandrin C] the figure was 0.951.
With `N#CC(=Cc1cc(Cl)cc(Cl)c1)c1cccnc1` the figure was 1.14; with `CCN(CC)CCOc1ccc(Nc2nc(-c3ccccc3NC(=O)CCN3CCN(C)CC3)nc3ccccc23)cc1`, 1.15.
The same measure for `CC(C)Oc1ccc(C(=O)N[C@H](CNC(=O)CN(C)C)Cc2ccc(-c3cn4cccc([C@H](C)O)c4n3)cc2)cc1Cl`: 0.15; for `COc1ccc(-c2cc(=O)c3c(O)cc(O[C@@H]4O[C@H](CO[C@@H]5O[C@@H](C)[C@H](O)[C@@H](O)[C@H]5O)[C@@H](O)[C@H](O)[C@H]4O)cc3o2)cc1` [Linarin]: 1.02; for `NC(=O)c1[nH]cnc1N` [4-Amino-5-imidazolecarboxamide]: 1.23.
Regarding `CCn1cc(-c2cccc(C(F)(F)F)c2)c2sc(C(=N)NC3CCS(=O)(=O)CC3)cc2c1=O`, the cell viability is 1.1.
`CC(C)C[C@H](NC(=O)[C@H](CCc1ccccc1)NC(=O)CN1CCOCC1)C(=O)N[C@@H](Cc1ccccc1)C(=O)N[C@@H](CC(C)C)C(=O)[C@@]1(C)CO1` [Carfilzomib]: the cell viability amounted to 0.0349.
For the compound `CC(C)c1nc(CN(C)C(=O)N[C@@H](CCN2CCOCC2)C(=O)N[C@H](CC[C@H](Cc2ccccc2)NC(=O)OCc2cncs2)Cc2ccccc2)cs1` [Cobicistat], the cell viability worked out at 1.14.
With `COc1ccc(C[C@H](NC(=O)[C@H](C)NC(=O)CN2CCOCC2)C(=O)N[C@@H](Cc2ccccc2)C(=O)C2(C)CO2)cc1` (stereo in doubt) the figure was 0.878.
